Measured values: the supplement of paper PMC10849652
Targets with a hit are over-represented here; the source holds about 7,900 in all. About 0.6% of all pairs of compound and target were hits.

Legend:
Experiment in all cases: log2 fold change, soluble protein after heating vs DMSO (PISA); higher = thermal stabilisation; K562 cells, 10 uM, 30 min; active = over 0.2 and 3.5 SD of the protein, either way, in both replicates (recomputed)
[1] = compound: C1=CC=C(C=C1)[C@H](COC2=CC3=C(C=C2)NC(=O)N3)NC(=O)C4=CC=CN(C4=O)CC5=CC(=C(C=C5)F)F
In short: (§1)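 K562 cells at 2×10^6 cells/mL were given 10 μM compound for 30 min. Aliquots then went through 3 min of heating across 48°C-58°C, were pooled, and were extracted in PBS with 0.5% NP-40 at 4°C, and the supernatant after 21,000xg for 90 min was quantified by TMTpro 16plex LC-MS/MS with channel sums equalised. Thermal stability relative to control samples, from duplicates, is given as log2 fold change.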

[2] = compound: CC1=C(SC2=C1C(=N[C@H](C3=NN=C(N32)C)CC(=O)N)C4=CC=C(C=C4)Cl)C
In short: as §1

[3] = compound: CC1=C2C(=CC=C1)N=C(N(C2=O)C3=CC=CC=C3C)CN4C=NC5=C(N=CN=C54)N
In short: as §1

[4] = compound: Cc1sc2c(c1C)C(c1ccc(Cl)cc1)=N[C@@H](CC(=O)OC(C)(C)C)c1nnc(C)n1-2
In short: as §1

[5] = compound: c1ccc([C@@H]2C[C@H]2NC2CCNCC2)cc1
In short: as §1

Measured: log2 fold change

MAPK14 isoform 2 (UniProt Q16539)
Sequence of UniProt Q16539 (Q16539 whole entry, looked up): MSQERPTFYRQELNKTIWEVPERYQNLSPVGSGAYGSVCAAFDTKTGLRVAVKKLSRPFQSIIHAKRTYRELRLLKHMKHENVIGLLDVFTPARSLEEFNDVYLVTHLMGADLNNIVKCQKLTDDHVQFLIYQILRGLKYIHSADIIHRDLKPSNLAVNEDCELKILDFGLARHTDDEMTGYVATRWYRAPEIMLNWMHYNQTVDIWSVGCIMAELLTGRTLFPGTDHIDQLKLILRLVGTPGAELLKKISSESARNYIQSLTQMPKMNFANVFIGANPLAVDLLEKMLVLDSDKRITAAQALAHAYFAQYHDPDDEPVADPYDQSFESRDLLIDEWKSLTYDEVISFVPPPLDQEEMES
inactive: [1] -0.067 | [2] 0.139 | [3] 0.077 | [4] -0.011 | [5] -0.043

MAPKAPK2 (UniProt P49137)
inactive: [1] -0.047 | [2] 0.064 | [3] 0.012 | [4] 0.013 | [5] -0.056

LDLR (UniProt P01130)
Sequence of UniProt P01130 (P01130 whole entry, looked up): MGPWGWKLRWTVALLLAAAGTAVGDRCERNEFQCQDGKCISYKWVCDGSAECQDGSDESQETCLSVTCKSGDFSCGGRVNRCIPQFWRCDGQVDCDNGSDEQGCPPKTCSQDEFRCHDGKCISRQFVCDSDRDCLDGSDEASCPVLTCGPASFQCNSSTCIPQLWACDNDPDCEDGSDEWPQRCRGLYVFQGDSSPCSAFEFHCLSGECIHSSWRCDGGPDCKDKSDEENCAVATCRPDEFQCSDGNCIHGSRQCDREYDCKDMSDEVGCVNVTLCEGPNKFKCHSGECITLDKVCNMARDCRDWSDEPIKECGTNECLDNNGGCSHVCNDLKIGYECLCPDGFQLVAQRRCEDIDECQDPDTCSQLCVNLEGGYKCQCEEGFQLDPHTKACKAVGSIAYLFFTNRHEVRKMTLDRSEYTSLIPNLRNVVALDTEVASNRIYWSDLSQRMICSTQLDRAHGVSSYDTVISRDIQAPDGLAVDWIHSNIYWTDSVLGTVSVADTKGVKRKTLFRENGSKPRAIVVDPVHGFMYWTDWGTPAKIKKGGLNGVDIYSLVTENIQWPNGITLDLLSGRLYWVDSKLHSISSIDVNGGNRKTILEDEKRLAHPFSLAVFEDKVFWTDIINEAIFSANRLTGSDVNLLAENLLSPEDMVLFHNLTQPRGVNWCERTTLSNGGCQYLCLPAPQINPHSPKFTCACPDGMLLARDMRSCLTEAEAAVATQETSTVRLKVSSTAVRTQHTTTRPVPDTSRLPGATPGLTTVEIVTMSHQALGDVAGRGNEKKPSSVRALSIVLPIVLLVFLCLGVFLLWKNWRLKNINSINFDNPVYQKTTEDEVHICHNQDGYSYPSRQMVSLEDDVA
inactive: [1] -0.037 | [2] 0.014 | [3] 0.037 | [4] 0.022 | [5] 0.062

KPNA1 (UniProt P52294)
inactive: [1] -0.03 | [2] -0.049 | [3] 0.079 | [4] -0.003 | [5] -0.001

MAP3K4 isoform 2 (UniProt Q9Y6R4)
inactive: [1] -0.047 | [2] 0.026 | [3] 0.057 | [4] -0.034 | [5] 0.018

LTN1 isoform 3 (UniProt O94822)
inactive: [1] -0.058 | [2] 0.015 | [3] 0.08 | [4] -0.003 | [5] -0.005

LOX (UniProt P28300)
inactive: [1] -0.113

LPIN1 isoform 7 (UniProt Q14693)
inactive: [1] -0.071 | [2] 0.086 | [3] 0.071 | [4] 0.02 | [5] 0.023

KIF3B (UniProt O15066)
inactive: [1] -0.068 | [2] -0.014 | [3] 0.028 | [4] 0.09 | [5] -0.054

LDLRAP1 (UniProt Q5SW96)
inactive: [1] 0.055

JAK3 (UniProt P52333)
inactive: [1] -0.011 | [2] 0.075 | [3] -0.027 | [4] 0.009 | [5] 0.032

MICOS13 (UniProt Q5XKP0)
inactive: [1] -0.018 | [2] 0.07 | [3] -0.032 | [4] 0 | [5] 0.003

KIF1B isoform 4 (UniProt O60333)
inactive: [1] -0.035 | [2] 0.027 | [3] 0.042 | [4] -0.025 | [5] -0.048

LEMD3 (UniProt Q9Y2U8)
inactive: [1] 0.067 | [2] 0.034 | [3] 0.119 | [4] -0.031 | [5] -0.01

KIF2C (UniProt Q99661)
inactive: [1] -0.062 | [2] -0.021 | [3] 0.094 | [4] 0.002 | [5] -0.029

KNTC1 (UniProt P50748)
inactive: [1] -0.079 | [2] 0.011 | [3] 0.106 | [4] -0.011 | [5] -0.008

IPP (UniProt Q9Y573)
inactive: [1] 0.065

LRRFIP1 (UniProt Q32MZ4)
inactive: [1] 0.019 | [2] 0.036 | [3] -0.016 | [4] 0.023 | [5] 0.011

INPP1 (UniProt P49441)
inactive: [1] -0.017 | [2] -0.002 | [3] 0.125 | [4] -0.002 | [5] 0.01

KXD1 (UniProt Q9BQD3)
Sequence of UniProt Q9BQD3 (Q9BQD3 whole entry, looked up): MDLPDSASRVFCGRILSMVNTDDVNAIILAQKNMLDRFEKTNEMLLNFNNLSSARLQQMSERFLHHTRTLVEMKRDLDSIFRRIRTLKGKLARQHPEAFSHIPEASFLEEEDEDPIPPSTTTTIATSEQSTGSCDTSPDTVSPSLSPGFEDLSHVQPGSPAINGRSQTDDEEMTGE
inactive: [1] -0.178 | [2] 0.079 | [3] 0.042 | [4] -0.079 | [5] 0.034

LMBRD2 (UniProt Q68DH5)
inactive: [1] 0.029 | [2] 0.084 | [3] 0.06 | [4] -0.12 | [5] -0.035

MARCHF3 (UniProt Q86UD3)
inactive: [1] -0.096

MIEF1 (UniProt Q9NQG6)
Sequence of UniProt Q9NQG6 (Q9NQG6 whole entry, looked up): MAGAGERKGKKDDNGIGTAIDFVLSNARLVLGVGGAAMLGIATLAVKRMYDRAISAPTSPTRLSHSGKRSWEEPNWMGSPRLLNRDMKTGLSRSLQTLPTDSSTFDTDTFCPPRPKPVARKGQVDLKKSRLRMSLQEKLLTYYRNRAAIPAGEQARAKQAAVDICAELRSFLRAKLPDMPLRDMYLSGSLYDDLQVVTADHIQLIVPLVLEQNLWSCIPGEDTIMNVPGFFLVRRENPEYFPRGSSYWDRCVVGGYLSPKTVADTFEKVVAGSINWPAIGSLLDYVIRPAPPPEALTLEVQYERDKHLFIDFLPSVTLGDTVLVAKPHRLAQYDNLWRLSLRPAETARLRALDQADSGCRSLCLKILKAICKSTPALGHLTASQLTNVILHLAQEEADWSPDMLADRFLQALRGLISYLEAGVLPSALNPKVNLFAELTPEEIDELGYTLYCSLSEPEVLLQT
inactive: [1] -0.043 | [2] 0.053 | [3] 0.047 | [4] -0.024 | [5] -0.054

MAST4 (UniProt O15021)
inactive: [1] -0.081 | [2] 0.037 | [3] 0.061 | [4] -0.002 | [5] -0.041

MARK3 (UniProt P27448)
inactive: [1] -0.042 | [2] 0.039 | [3] 0.104 | [4] 0.121 | [5] 0.004

LSS (UniProt P48449)
inactive: [1] -0.077 | [2] 0.059 | [3] 0.127 | [4] -0.018 | [5] 0.087

LYPLA2 (UniProt O95372)
Sequence of UniProt O95372 (O95372 whole entry, looked up): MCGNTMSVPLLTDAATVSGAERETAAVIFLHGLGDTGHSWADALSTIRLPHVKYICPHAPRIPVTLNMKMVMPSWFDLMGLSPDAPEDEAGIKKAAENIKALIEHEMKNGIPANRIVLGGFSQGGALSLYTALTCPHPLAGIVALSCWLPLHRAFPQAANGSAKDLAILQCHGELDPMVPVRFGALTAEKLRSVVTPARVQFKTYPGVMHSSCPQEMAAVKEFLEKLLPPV
inactive: [1] 0.033 | [2] 0.056 | [3] -0.023 | [4] -0.161 | [5] -0.08

LAPTM4B (UniProt Q86VI4)
inactive: [1] -0.12

L2HGDH (UniProt Q9H9P8)
inactive: [1] -0.031 | [2] 0.07 | [3] 0.078 | [4] 0.018 | [5] -0.029

LUZP1 (UniProt Q86V48)
inactive: [1] -0.053 | [2] -0.141 | [3] -0.171 | [4] -0.217 | [5] -0.201

MAP4 isoform 5 (UniProt P27816)
inactive: [1] 0.077

LBR (UniProt Q14739)
inactive: [1] -0.105 | [2] 0.051 | [3] 0.011 | [4] -0.054 | [5] -0.005

LMBRD1 (UniProt Q9NUN5)
inactive: [1] 0.013 | [2] 0.099 | [3] 0.143 | [4] -0.178 | [5] 0.039

LARP4 isoform 4 (UniProt Q71RC2)
Sequence of UniProt Q71RC2 (Q71RC2 whole entry, looked up): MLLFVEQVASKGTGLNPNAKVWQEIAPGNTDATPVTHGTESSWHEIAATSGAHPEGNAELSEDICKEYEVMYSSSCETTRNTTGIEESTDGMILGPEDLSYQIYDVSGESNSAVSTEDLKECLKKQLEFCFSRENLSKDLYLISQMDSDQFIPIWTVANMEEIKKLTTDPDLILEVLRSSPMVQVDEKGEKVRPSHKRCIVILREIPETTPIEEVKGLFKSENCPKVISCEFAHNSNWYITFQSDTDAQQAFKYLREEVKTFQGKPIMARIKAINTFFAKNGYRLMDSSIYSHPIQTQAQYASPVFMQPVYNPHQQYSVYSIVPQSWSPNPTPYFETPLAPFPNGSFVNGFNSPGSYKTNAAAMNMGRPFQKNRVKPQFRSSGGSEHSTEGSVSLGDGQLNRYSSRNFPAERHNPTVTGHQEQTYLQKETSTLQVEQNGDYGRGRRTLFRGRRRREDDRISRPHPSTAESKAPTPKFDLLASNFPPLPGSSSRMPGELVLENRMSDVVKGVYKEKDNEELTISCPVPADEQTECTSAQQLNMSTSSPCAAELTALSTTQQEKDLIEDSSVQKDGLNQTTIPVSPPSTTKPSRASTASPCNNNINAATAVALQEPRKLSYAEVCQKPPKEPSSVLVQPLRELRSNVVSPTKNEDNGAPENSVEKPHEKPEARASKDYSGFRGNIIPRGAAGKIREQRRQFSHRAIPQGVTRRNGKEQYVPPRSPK
inactive: [1] 0.069 | [2] -0.071 | [3] 0 | [4] 0.093 | [5] 0.036

IPO9 (UniProt Q96P70)
Sequence of UniProt Q96P70 (Q96P70 whole entry, looked up): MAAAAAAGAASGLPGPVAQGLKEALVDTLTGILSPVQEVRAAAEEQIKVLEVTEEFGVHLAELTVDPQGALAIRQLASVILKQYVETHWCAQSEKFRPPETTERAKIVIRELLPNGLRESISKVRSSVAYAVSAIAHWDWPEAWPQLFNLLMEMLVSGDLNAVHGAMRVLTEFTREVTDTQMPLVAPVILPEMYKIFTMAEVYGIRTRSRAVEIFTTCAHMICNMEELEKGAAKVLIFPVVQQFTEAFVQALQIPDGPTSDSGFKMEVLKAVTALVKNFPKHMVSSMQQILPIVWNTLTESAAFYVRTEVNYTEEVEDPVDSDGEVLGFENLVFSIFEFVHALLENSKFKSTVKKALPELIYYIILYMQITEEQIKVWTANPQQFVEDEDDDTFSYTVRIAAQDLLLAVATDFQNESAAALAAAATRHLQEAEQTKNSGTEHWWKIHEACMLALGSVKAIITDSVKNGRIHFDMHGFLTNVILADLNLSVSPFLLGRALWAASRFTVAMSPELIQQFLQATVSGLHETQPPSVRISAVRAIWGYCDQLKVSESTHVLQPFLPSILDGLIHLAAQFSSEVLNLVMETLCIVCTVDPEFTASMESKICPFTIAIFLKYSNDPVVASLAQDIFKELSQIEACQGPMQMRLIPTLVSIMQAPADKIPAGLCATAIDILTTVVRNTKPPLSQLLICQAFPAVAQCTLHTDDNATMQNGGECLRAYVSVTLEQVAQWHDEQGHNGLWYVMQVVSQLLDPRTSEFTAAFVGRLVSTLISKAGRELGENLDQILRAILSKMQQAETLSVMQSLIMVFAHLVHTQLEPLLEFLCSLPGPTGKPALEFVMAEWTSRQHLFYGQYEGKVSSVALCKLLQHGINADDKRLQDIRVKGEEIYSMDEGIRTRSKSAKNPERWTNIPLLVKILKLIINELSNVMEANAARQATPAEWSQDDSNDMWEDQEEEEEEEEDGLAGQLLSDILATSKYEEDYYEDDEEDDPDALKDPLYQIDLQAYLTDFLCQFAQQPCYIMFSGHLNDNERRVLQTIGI
inactive: [1] 0.018 | [2] 0.063 | [3] 0.014 | [4] -0.01 | [5] 0.079

MFSD11 (UniProt O43934)
inactive: [1] 0.04 | [2] 0.11 | [3] 0.104 | [4] -0.03 | [5] -0.049

ILF3 (UniProt Q12906)
inactive: [1] 0.06

METTL18 (UniProt O95568)
inactive: [1] 0 | [2] -0.027 | [3] 0.061 | [4] -0.055 | [5] 0.028

IKZF1 isoform 2 (UniProt Q13422)
inactive: [1] 0.335 | [2] 0.217 | [3] 0.052 | [4] -0.026 | [5] 0.061

ILF3 isoform 7 (UniProt Q12906)
inactive: [1] 0.038 | [2] -0.061 | [3] -0.126 | [4] 0.194 | [5] 0.028

MIER1 isoform 12 (UniProt Q8N108)
inactive: [1] -0.012 | [2] 0.073 | [3] 0.059 | [4] 0.016 | [5] 0.02

LIMD1 (UniProt Q9UGP4)
inactive: [1] 0.006 | [2] 0.004 | [3] -0.014 | [4] -0.005 | [5] 0.028

KPNA4 (UniProt O00629)
Sequence of UniProt O00629 (O00629 whole entry, looked up): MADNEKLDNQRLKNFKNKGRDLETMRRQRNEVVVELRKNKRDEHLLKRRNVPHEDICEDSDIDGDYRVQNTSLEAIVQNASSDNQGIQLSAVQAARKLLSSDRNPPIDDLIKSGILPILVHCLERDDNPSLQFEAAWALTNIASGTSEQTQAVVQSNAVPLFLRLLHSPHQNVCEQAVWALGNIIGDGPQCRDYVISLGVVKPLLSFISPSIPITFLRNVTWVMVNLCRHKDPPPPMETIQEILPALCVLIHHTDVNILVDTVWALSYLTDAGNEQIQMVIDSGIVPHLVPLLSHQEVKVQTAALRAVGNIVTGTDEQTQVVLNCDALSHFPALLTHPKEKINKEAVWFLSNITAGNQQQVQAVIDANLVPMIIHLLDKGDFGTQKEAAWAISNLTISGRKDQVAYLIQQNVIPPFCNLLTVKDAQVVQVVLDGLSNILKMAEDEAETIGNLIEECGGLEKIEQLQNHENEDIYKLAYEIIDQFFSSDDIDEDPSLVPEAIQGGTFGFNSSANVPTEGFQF
inactive: [1] -0.017 | [2] 0.004 | [3] 0.035 | [4] 0.004 | [5] 0.009

IMMT isoform 4 (UniProt Q16891)
inactive: [1] 0.005 | [2] 0.021 | [3] 0.026 | [4] -0.025 | [5] -0.008

KDM1A isoform 2 (UniProt O60341)
active: [5] 1.73
inactive: [1] -0.05 | [2] 0 | [3] 0.087 | [4] -0.019

IK (UniProt Q13123)
inactive: [1] 0.023 | [2] -0.067 | [3] -0.006 | [4] 0.041 | [5] -0.045

KIF21A isoform 4 (UniProt Q7Z4S6)
inactive: [1] -0.003 | [2] -0.024 | [3] 0.061 | [4] -0.077 | [5] 0.014

ILKAP (UniProt Q9H0C8)
inactive: [1] -0.071 | [2] 0.076 | [3] 0.135 | [4] -0.045 | [5] -0.046

MCL1 (UniProt Q07820)
inactive: [1] -0.013 | [2] 0.125 | [3] 0.135 | [4] 0.057 | [5] 0.073

MAP3K7 (UniProt O43318)
Sequence of UniProt O43318 (O43318 whole entry, looked up): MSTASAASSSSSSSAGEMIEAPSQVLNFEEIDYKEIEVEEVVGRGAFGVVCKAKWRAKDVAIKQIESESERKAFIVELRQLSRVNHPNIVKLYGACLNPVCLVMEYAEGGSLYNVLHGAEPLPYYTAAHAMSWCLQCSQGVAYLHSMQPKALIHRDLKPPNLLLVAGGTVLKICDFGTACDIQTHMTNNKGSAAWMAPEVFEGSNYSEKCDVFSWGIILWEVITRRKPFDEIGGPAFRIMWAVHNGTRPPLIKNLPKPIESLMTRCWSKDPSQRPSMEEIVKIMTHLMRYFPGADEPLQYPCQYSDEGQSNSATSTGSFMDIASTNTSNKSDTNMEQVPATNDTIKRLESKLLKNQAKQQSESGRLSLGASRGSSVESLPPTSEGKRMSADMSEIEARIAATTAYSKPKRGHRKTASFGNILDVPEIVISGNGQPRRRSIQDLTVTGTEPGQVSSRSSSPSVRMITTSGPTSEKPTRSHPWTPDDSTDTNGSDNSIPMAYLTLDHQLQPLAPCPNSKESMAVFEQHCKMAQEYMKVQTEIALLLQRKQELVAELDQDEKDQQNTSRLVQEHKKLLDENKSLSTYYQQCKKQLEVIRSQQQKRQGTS
inactive: [1] -0.085 | [2] 0.005 | [3] 0.11 | [4] 0.061 | [5] 0.023

IWS1 (UniProt Q96ST2)
inactive: [1] -0.01 | [2] 0.08 | [3] 0.037 | [4] 0.045 | [5] -0.035

MAPK12 (UniProt P53778)
inactive: [1] -0.022 | [2] 0.017 | [3] 0.026 | [4] 0.008 | [5] -0.002

MAPK8 isoform 3 (UniProt P45983)
inactive: [1] -0.007 | [2] 0.151 | [3] 0.072 | [4] 0.061 | [5] -0.055

MED1 (UniProt Q15648)
inactive: [1] -0.033 | [2] -0.009 | [3] 0.03 | [4] 0.079 | [5] 0.058

ITIH4 (UniProt Q14624)
inactive: [1] -0.088 | [2] 0.015 | [3] 0.089 | [4] -0.133 | [5] -0.006

ME2 (UniProt P23368)
inactive: [1] 0.046 | [2] 0.073 | [3] 0.078 | [4] -0.086 | [5] 0.09

LEO1 (UniProt Q8WVC0)
inactive: [1] -0.009 | [2] 0.046 | [3] -0.009 | [4] -0.016 | [5] -0.011
